# Measurements from PubChem BioAssay.
# Calls of active or inactive are those of the source. Rule as the data show it, unless noted: active = inhibition above about 80%; inactive = the rest.
# What was measured:
# [1] = LFS_MB_P medulloblastoma growth inhibition, cell-based, chromothripsis tumors, cisplatin or BGB combos (AID 1671449); conditions: LFS_MB_P medulloblastoma cells;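 also: cells exposed for 96 hours; 0% = vehicle DMSO and 100% = killing by high DMSO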
# [2] = HDN33 neuroblastoma growth inhibition, cell-based, chromothripsis tumors, cisplatin or BGB combos (AID 1671450); conditions: HDN33 neuroblastoma cells, stronger effect = higher value;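 also: cells exposed to compound for four days; 0% = vehicle DMSO and 100% = cell killing by high DMSO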
# [3] = ICB984 medulloblastoma cell growth inhibition, synergistic combos for chromothripsis tumors, cisplatin or BGB combos (AID 1671451; call rule not given here;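 also: cells exposed for 96 hours before readout; 0% = vehicle DMSO and 100% = killing by high DMSO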); conditions: ICB984 medulloblastoma cells, drug combinations, stronger effect = higher value
# [4] = LFS_MB_1R medulloblastoma cell growth inhibition, synergistic combos for chromothripsis tumors, cisplatin or BGB combos (AID 1671452); conditions: LFS_MB_1R medulloblastoma cells, stronger effect = higher value;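 also: cells exposed for 96 hours before readout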
# [5] = HTB85 osteosarcoma cell growth inhibition, synergistic combos for chromothripsis tumors, BGB or cisplatin IC20 combos (AID 1671453); conditions: HTB85 osteosarcoma cells, drug combinations, stronger effect = higher value;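 also: cells exposed for 96 hours before readout; 0% = vehicle DMSO and 100% = high DMSO killing control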
# [6] = CRL2098 osteosarcoma cell growth inhibition, synergistic combos for chromothripsis tumors, BGB or cisplatin IC20 combos (AID 1671454); conditions: CRL2098 osteosarcoma cells, drug combinations, stronger effect = higher value;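 also: cells exposed for 96 h before readout; 0% = vehicle DMSO and 100% = killing by high DMSO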
# [7] = HD-MB03 medulloblastoma cell growth inhibition, synergistic combos for chromothripsis tumors, BGB or cisplatin IC20 combos (AID 1671455; in the data active = inhibition above about 83%;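 also: 0% = vehicle DMSO and 100% = high DMSO as cytotoxic control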); conditions: HD-MB03 medulloblastoma cells, stronger effect = higher value
# [8] = UWB1.289 ovarian carcinoma cell growth inhibition, synergistic combos for chromothripsis tumors, BGB or cisplatin combos (AID 1671456); conditions: UWB1.289 ovarian carcinoma cells, stronger effect = higher value;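 also: cells exposed to compound for four days; 0% = vehicle DMSO and 100% = killing by high DMSO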
# [9] = LFS_MB_2R medulloblastoma cell growth inhibition, synergistic combos for chromothripsis tumors, cisplatin combos (AID 1671457); conditions: LFS_MB_2R medulloblastoma cells, stronger effect = higher value;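 also: cells exposed to compound for four days before readout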
# [10] = MDA-MB-436 breast carcinoma cell growth inhibition, synergistic combos for chromothripsis tumors, BGB or cisplatin combos (AID 1671458; call rule not given here;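 also: cells exposed for 96 hours; 0% = vehicle DMSO and 100% = killing by high DMSO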); conditions: MDA-MB-436 breast carcinoma growth inhibition, drug combinations, stronger effect = higher value
# [11] = UWB1.289_BRCA1 ovarian cancer growth, cell-based, BGB or cisplatin combinations (AID 1671459); conditions: UWB1.289 BRCA1 ovarian carcinoma, drug combinations, stronger effect = higher value
# [12] = human astrocyte viability loss, single and combined drugs, cytotoxicity control for chromothriptic childhood tumor combination screen, cell-based, BGB or cisplatin IC20 combos (AID 1671460); conditions: Human astrocytes, drug combinations, stronger effect = higher value;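 also: cells exposed to compounds for 96 hours before viability readout; 0% = vehicle and 100% = killing control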
# [13] = growth inhibition of BT084 medulloblastoma cells, cell-based, ICGC_MB145, cisplatin and BGB IC40 combos (AID 1671461); conditions: drug combinations, stronger effect = higher value;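 also: cells exposed to drugs for 96 hours; 0% = vehicle DMSO and 100% = high DMSO full killing control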
# [14] = growth inhibition of RCMB18 medulloblastoma cells, cell-based, cisplatin and BGB IC40 combos (AID 1671462); conditions: stronger effect = higher value;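 also: cells exposed to compound for four days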
# [15] = growth inhibition of CRL1545 osteosarcoma cells, cell-based, cisplatin and BGB IC20 combos (AID 1671464); conditions: stronger effect = higher value;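 also: cells exposed to compound for 96 hours before readout; 0% = vehicle DMSO and 100% = high DMSO killing control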
# [16] = at 0.5 µM, stronger effect = higher value
# [17] = measured here: combination with BGB IC20, at 0.005 µM
# [18] = measured here: combination with BGB IC40, at 0.005 µM
# [19] = measured here: combination with BGB IC40, at 0.05 µM
# [20] = measured here: combination with cisplatin, at 0.5 µM, stronger effect = higher value
# [21] = measured here: combination with cisplatin, at 5 µM, stronger effect = higher value
# [22] = measured here: with BGB IC20 combination, at 0.5 µM
# [23] = measured here: with cisplatin IC20 combination, at 0.5 µM
# [24] = measured here: 5 uM single agent, at 5 µM
# [25] = measured here: combination with cisplatin, at 0.5 µM
# [26] = measured here: combination with cisplatin, at 5 µM
# [27] = measured here: with BGB IC20, at 0.5 µM
# [28] = measured here: with BGB IC20, at 5 µM
# [29] = measured here: with cisplatin IC20, at 0.5 µM
# [30] = measured here: with cisplatin IC20, at 5 µM
# [31] = measured here: combination with BGB at IC20, at 0.5 µM
# [32] = measured here: combination with cisplatin at IC20, at 0.5 µM
# [33] = measured here: combo with BGB at IC20, at 0.5 µM
# [34] = measured here: combo with cisplatin at IC20, at 0.5 µM
# [35] = measured here: inhibition with BGB combination, at 0.05 µM
# [36] = measured here: inhibition with cisplatin combination, at 0.05 µM
# [37] = measured here: BGB combination, at 0.5 µM
# [38] = measured here: BGB combination, at 5 µM
# [39] = measured here: cisplatin combination, at 0.5 µM
# [40] = measured here: cisplatin combination, at 5 µM
# [41] = BGB combination, concentration series, at 5 µM
# [42] = cisplatin combination, concentration series, at 5 µM
# [43] = measured here: combo with BGB IC20, at 0.5 µM
# [44] = measured here: combo with cisplatin IC20, at 0.5 µM
# [45] = cisplatin combination, at 0.5 µM
# [46] = measured here: BGB IC40 combination 0.05 uM, at 0.05 µM
# [47] = measured here: BGB IC40 combination, at 0.05 µM
compound,measurement,setting,value
CC(C)C(=O)SCCCCCCC(=O)Nc1nc(-c2ccccc2)cs1,inhibition,[1]; [16],-25.8% (inactive)
same,inhibition,[1]; [17],-14.6%
same,inhibition,[1]; [18],-57.5%
same,inhibition,[1]; [19],-33.9%
same,inhibition,[1]; [20],-38.9%
same,inhibition,[1]; [21],85.2%
same,inhibition,"[2]; BGB combo, at 5 µM",48.9%
same,inhibition,[2]; at 0.5 µM,6.91% (inactive)
same,inhibition,"[2]; cisplatin combo, at 5 µM",45.1%
same,inhibition,[2]; [22],1.56%
same,inhibition,[2]; [23],14.6%
same,inhibition,"[2]; single agent, at 5 µM",57.6%
same,inhibition,"[3]; BGB IC20 combo, at 0.005 µM",16.1%
same,inhibition,"[3]; BGB IC40 combo, at 0.005 µM",-25.2%
same,inhibition,"[3]; BGB IC40 combo, at 0.05 µM",31.3%
same,inhibition,[3]; at 0.5 µM,-31.1% (inactive)
same,inhibition,"[3]; cisplatin combo, at 0.05 µM",28%
same,inhibition,"[3]; cisplatin combo, at 0.5 µM",-33.4%
same,inhibition,"[3]; cisplatin combo, at 5 µM",-7.7%
same,inhibition,[3]; [24],4.47%
same,inhibition,[4]; at 0.5 µM,-22% (inactive)
same,inhibition,[4]; [19],-72.1%
same,inhibition,[4]; [25],-44.8%
same,inhibition,[4]; [26],68.5%
same,inhibition,[5]; at 0.5 µM,-4.36% (inactive)
same,inhibition,[5]; [27],2.11%
same,inhibition,[5]; [28],19%
same,inhibition,[5]; [29],-21.4%
same,inhibition,[5]; [30],38.3%
same,inhibition,"[5]; single agent, at 5 µM",22.2%
same,inhibition,[6]; at 0.5 µM,-30.2% (inactive)
same,inhibition,[6]; [31],-44.3%
same,inhibition,[6]; [32],-19.3%
same,inhibition,[7]; at 0.5 µM,4.11% (inactive)
same,inhibition,[7]; [33],5.74%
same,inhibition,[7]; [34],11.7%
same,inhibition,[8]; at 0.5 µM,5.55% (inactive)
same,inhibition,[8]; [35],-30.6%
same,inhibition,[8]; [36],-3.57%
same,inhibition,[9]; at 0.5 µM,-13.4% (inactive)
same,inhibition,[9]; [25],-25.2%
same,inhibition,[9]; [26],54.7%
same,inhibition,[10]; at 0.5 µM,-7.93% (inactive)
same,inhibition,[10]; [37],-9.46%
same,inhibition,[10]; [38],10.2%
same,inhibition,[10]; [39],-23.5%
same,inhibition,[10]; [40],18.2%
same,inhibition,[11]; [41],37.8%
same,inhibition,[11]; at 0.5 µM,9.48% (inactive)
same,inhibition,[11]; [42],66.2%
same,inhibition,[12]; at 0.5 µM,31.1% (inactive)
same,inhibition,[12]; [43],34.6%
same,inhibition,[12]; [44],18.5%
same,inhibition,[13]; at 0.5 µM,-9.26% (inactive)
same,inhibition,[13]; [45],-8.48%
same,inhibition,"[13]; cisplatin combination, at 5 µM",42.4%
same,inhibition,[13]; [46],-39.7%
same,inhibition,"[13]; single agent, at 5 µM",71.8%
same,inhibition,[14]; at 0.5 µM,-9.74% (inactive)
same,inhibition,"[14]; cisplatin combo, at 5 µM",41%
same,inhibition,[14]; [47],12.2%
same,inhibition,[14]; [25],-9.58%
same,inhibition,"[14]; single agent, at 5 µM",36.3%
same,inhibition,[15]; at 0.5 µM,33.1% (inactive)
same,inhibition,[15]; [22],24.9%
same,inhibition,[15]; [23],36.2%
same,inhibition,"[15]; single agent, at 0.05 µM",0.931%
same,inhibition,"[15]; single agent, at 5 µM",46.6%
Nc1nc(NC2CC2)cc(-c2cccc(Cl)c2Cl)n1,inhibition,[1]; [16],-24.4% (inactive)
same,inhibition,[1]; [17],6.42%
same,inhibition,[1]; [18],-13.3%
same,inhibition,[1]; [19],-3.68%
same,inhibition,[1]; [20],-27.2%
same,inhibition,[1]; [21],-1.92%
same,inhibition,"[2]; BGB combo, at 5 µM",4.24%
same,inhibition,[2]; at 0.5 µM,-22.2% (inactive)
same,inhibition,"[2]; cisplatin combo, at 5 µM",-25.5%
same,inhibition,[2]; [22],-14.4%
same,inhibition,[2]; [23],-33.4%
same,inhibition,"[2]; single agent, at 5 µM",1.5%
same,inhibition,"[3]; BGB IC20 combo, at 0.005 µM",-16.3%
same,inhibition,"[3]; BGB IC40 combo, at 0.005 µM",-42.9%
same,inhibition,"[3]; BGB IC40 combo, at 0.05 µM",-23.9%
same,inhibition,[3]; at 0.5 µM,-15.4% (inactive)
same,inhibition,"[3]; cisplatin combo, at 0.05 µM",-28.8%
same,inhibition,"[3]; cisplatin combo, at 0.5 µM",-25.9%
same,inhibition,"[3]; cisplatin combo, at 5 µM",-24%
same,inhibition,[3]; [24],-4.67%
same,inhibition,[4]; at 0.5 µM,-47.5% (inactive)
same,inhibition,[4]; [19],-29.4%
same,inhibition,[4]; [25],-115%
same,inhibition,[4]; [26],-60.1%
same,inhibition,[5]; at 0.5 µM,-20.9% (inactive)
same,inhibition,[5]; [27],-3.53%
same,inhibition,[5]; [28],-8.44%
same,inhibition,[5]; [29],-38.1%
same,inhibition,[5]; [30],-21.3%
same,inhibition,"[5]; single agent, at 5 µM",3.83%
same,inhibition,[6]; at 0.5 µM,-50% (inactive)
same,inhibition,[6]; [31],-42.1%
same,inhibition,[6]; [32],-36.5%
same,inhibition,[7]; at 0.5 µM,-12.4% (inactive)
same,inhibition,[7]; [33],-17%
same,inhibition,[7]; [34],-8.02%
same,inhibition,[8]; at 0.5 µM,-15.7% (inactive)
same,inhibition,[8]; [35],-10.8%
same,inhibition,[8]; [36],-19.7%
same,inhibition,[9]; at 0.5 µM,-12.8% (inactive)
same,inhibition,[9]; [25],-18%
same,inhibition,[9]; [26],18.1%
same,inhibition,[10]; at 0.5 µM,-5.02% (inactive)
same,inhibition,[10]; [37],-1.67%
same,inhibition,[10]; [38],10.3%
same,inhibition,[10]; [39],-5.74%
same,inhibition,[10]; [40],15.8%
same,inhibition,[11]; [41],9.28%
same,inhibition,[11]; at 0.5 µM,-9.72% (inactive)
same,inhibition,[11]; [42],10.7%
same,inhibition,[12]; at 0.5 µM,-2.78% (inactive)
same,inhibition,[12]; [43],-4.24%
same,inhibition,[12]; [44],6.45%
same,inhibition,[13]; at 0.5 µM,-9.21% (inactive)
same,inhibition,[13]; [45],-6.21%
same,inhibition,"[13]; cisplatin combination, at 5 µM",-20.8%
same,inhibition,[13]; [46],-10.7%
same,inhibition,"[13]; single agent, at 5 µM",-6.16%
same,inhibition,[14]; at 0.5 µM,-8.4% (inactive)
same,inhibition,"[14]; cisplatin combo, at 5 µM",-0.639%
same,inhibition,[14]; [47],-3.5%
same,inhibition,[14]; [25],-22.4%
same,inhibition,"[14]; single agent, at 5 µM",-28.4%
same,inhibition,[15]; at 0.5 µM,-36.8% (inactive)
same,inhibition,[15]; [22],-16.7%
same,inhibition,[15]; [23],-46.8%
same,inhibition,"[15]; single agent, at 0.05 µM",-25%
same,inhibition,"[15]; single agent, at 5 µM",-32.6%
